From paper PMC5540273 (PLoS ONE, 2017)

What was measured:
Conditions in all cases: concentration: 1 μM,replicates: in singlicate; n = 1
[1] = tested on: T1, RSK4(Kin.Dom.1-N-terminal)
T1 construct: gene RPS6KA6

[2] = tested on: T2, RSK4(Kin.Dom.2-C-terminal)
T2 construct: gene RPS6KA6

S6K1 = tested on: S6K1
SBK1 = tested on: SBK1
SGK2 = tested on: SGK2
SGK3 = tested on: SGK3
SGK = tested on: SGK
SIK2 = tested on: SIK2
SIK = tested on: SIK
SLK = tested on: SLK
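Note: KINOMEscan kinase panel screen.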

Row | Compound | %Inh [1] [%] | %Inh [2] [%] | %Inh (S6K1) [%] | %Inh (SBK1) [%] | %Inh (SGK2) [%] | %Inh (SGK3) [%] | %Inh (SGK) [%] | %Inh (SIK2) [%] | %Inh (SIK) [%] | %Inh (SLK) [%]
1 | Cc1nnc(-c2ccc3occ(-c4ccc(S(C)=O)cc4)c3n2)o1 (centres unmarked) | 0 | 15 | 0 | 0 | 0 | 0 | 0 | 59 | 4 | 0
2 | COc1cccc(CNC(=O)NC2CCN(c3ccnc(Nc4cc(OC)c(OC)c(OC)c4)n3)C2)c1 (centres unmarked) [GSK1379765] | 7 | 3 | 14 | 19 | 4 | 2 | 0 | 0 | 0 | 30
3 | Cl.c1ccc(Oc2ccc(Nc3ccnc4cc(-c5ccc(CN6CCNCC6)o5)ccc34)cc2)nc1 [GW567142] | 0 | 22 | 0 | 0 | 0 | 0 | 22 | 65 | 97.4 | 19
4 | NC(=O)c1ccc(-c2cc3ncnc(SCC(=O)O)c3s2)cc1 | 0 | 0 | 15 | 0 | 0 | 0 | 0 | 7 | 6 | 10
5 | CS(=O)(=O)c1cccc(CNc2nc(Nc3ccc4c(c3)[C@@H]3C[C@@H]4CNC3=O)ncc2C(F)(F)F)c1 | 73 | 5 | 0 | 81 | 0 | 25 | 43 | 47 | 45 | 98.2
6 | O=C(NOCC1CC1)c1cc(Br)c(F)c(F)c1Nc1ccc(I)cc1Cl | 0 | 21 | 19 | 0 | 0 | 0 | 0 | 21 | 0 | 3
7 | CCNCC(Cc1ccccc1)NC(=O)c1cc(Br)c(-c2ccnc3[nH]ccc23)s1.Cl.Cl (centres unmarked) [GSK1383280] | 33 | 18 | 67 | 70 | 9 | 82 | 65 | 0 | 0 | 0
8 | Cc1ccc(C(=O)Nc2ccc(Oc3ccc4nc(NC(=O)C5CC5)cn4c3)c(F)c2)c(=O)n1-c1ccccc1 | 0 | 0 | 9 | 0 | 0 | 0 | 0 | 19 | 94.9 | 79
9 | Cn1ccc2ncnc(Oc3ccc(NC(=O)Nc4cccc(C(F)(F)F)c4)c(F)c3)c21 | 0 | 2 | 22 | 0 | 0 | 2 | 0 | 3 | 28 | 54
10 | Cc1n[nH]c2cc(Nc3ccnc(Nc4cccc(CN5CCOCC5)c4)n3)ccc12 [GW682569] | 19 | 16 | 0 | 0 | 0 | 17 | 0 | 33 | 46 | 0
11 | O=C(Nc1ccccc1)c1cccc(Oc2ccc3nccn3n2)c1 | 5 | 0 | 0 | 5 | 18 | 17 | 0 | 0 | 0 | 9
12 | CCCC(=O)Nc1n[nH]c2ncccc12 [SB-601436] | 0 | 0 | 0 | 2 | 17 | 10 | 7 | 0 | 0 | 0
13 | O=C(Nc1cccc(C(F)(F)F)c1)c1cccc(Oc2ccc3nccn3n2)c1 | 23 | 22 | 2 | 35 | 15 | 14 | 9 | 0 | 0 | 10
14 | CN1CCN(CCCNc2nccc(-c3c(-c4ccc(F)cc4)nn4cc(C(N)=O)ccc34)n2)CC1 [GW622475] | 0 | 91.6 | 8 | 23 | 0 | 8 | 0 | 9 | 7 | 63
15 | COC(=O)c1cccc(NC(=O)NC2CCN(c3ccnc(NCc4ccc(F)cc4)n3)CC2)c1 [GSK1379860] | 0 | 0 | 0 | 32 | 0 | 0 | 0 | 0 | 5 | 2
16 | CCOC(=O)N1CCC(n2cnc(-c3ccc(F)cc3)c2-c2ccnc(N)n2)CC1 [SB-219952] | 9 | 65 | 22 | 0 | 33 | 6 | 17 | 0 | 0 | 0
17 | Cn1cc(-c2cccc3c(N)c(C(N)=O)nnc23)cn1 | 22 | 3 | 22 | 19 | 45 | 64 | 78 | 17 | 24 | 0
18 | CCN1CCN(CCCC(=O)Nc2n[nH]c3nc(-c4ccc(O)cc4)c(Br)cc23)CC1 [SB-731579] | 20 | 0 | 0 | 10 | 0 | 0 | 0 | 0 | 0 | 78
19 | CCn1c(-c2nonc2N)nc2cncc(Br)c21 [SB-738004] | 64 | 29 | 45 | 8 | 0 | 66 | 45 | 7 | 15 | 0
20 | N#Cc1cccc(C(=O)NC2CCN(c3ccnc(Nc4ccc(F)cc4)n3)C2)c1 (centres unmarked) [GSK1379708] | 0 | 0 | 1 | 2 | 5 | 0 | 0 | 0 | 7 | 16
21 | Cc1cccc2c(-c3ccncc3)c(-c3ccc(F)cc3)nn12.Cl [GW461487] | 21 | 83 | 5 | 8 | 8 | 13 | 0 | 0 | 0 | 15
22 | O=C(Nc1n[nH]c2cc(-c3ccco3)ccc12)C1CC1 [SB-737447] | 26 | 10 | 4 | 23 | 30 | 34 | 47 | 0 | 0 | 13

Row | Compound | %Inh [1] [%] | %Inh [2] [%] | %Inh (S6K1) [%] | %Inh (SBK1) [%] | %Inh (SGK2) [%] | %Inh (SGK3) [%] | %Inh (SGK) [%] | %Inh (SIK2) [%] | %Inh (SIK) [%] | %Inh (SLK) [%]
23 | O=C(NCC1CC1)c1ccc(-c2cc(C(=O)NC3CC3)ccc2F)cc1 [GW810445] | 0 | 0 | 0 | 4 | 0 | 0 | 7 | 0 | 2 | 0
24 | COc1cccc(C2=C(Nc3cccc(Cl)c3)C(=O)NC2=O)c1 [SB-341556] | 43 | 76 | 23 | 19 | 0 | 9 | 3 | 99.9 | 0 | 92.2
25 | Cc1ccc2c(-c3ccnc(Nc4ccc(C(F)(F)F)cc4)n3)cnn2n1 [GW819776] | 23 | 0 | 29 | 8 | 0 | 0 | 9 | 2 | 0 | 21
26 | CSc1nccc(-c2c(-c3ccc(F)cc3)ncn2CCCN2CCOCC2)n1.Cl [SB-217146] | 18 | 21 | 17 | 6 | 0 | 13 | 10 | 0 | 0 | 0
27 | Cc1ccc(CC(=O)N2CCc3cc(-c4cn(C)c5ncnc(N)c45)ccc32)cc1 [GSK2634758] | 0 | 15 | 5 | 7 | 0 | 4 | 0 | 0 | 32 | 59
28 | CC(C)c1nc(-c2cccc(NS(=O)(=O)c3ccccc3)c2)c(-c2ccnc(Nc3ccc4c(c3)CN(C)CC4)n2)s1 [GSK1649598] | 0 | 46 | 66 | 43 | 35 | 53 | 77 | 87 | 99.6 | 88
29 | COc1cc(Nc2nccc(N3CCC(NC(=O)c4cccc(C#N)c4)C3)n2)cc(OC)c1OC (centres unmarked) [GSK1379751] | 0 | 9 | 0 | 22 | 2 | 0 | 3 | 0 | 0 | 1
30 | Cn1ccc2ncnc(Oc3ccc(NC(=O)Nc4cc(C(C)(C)C)on4)c(Cl)c3)c21 | 26 | 18 | 6 | 13 | 24 | 0 | 10 | 4 | 11 | 97.7
31 | CS(=O)(=O)Nc1ccc(-c2ccnc3[nH]ccc23)cc1 [GSK993273] | 27 | 60 | 37 | 55 | 13 | 12 | 24 | 39 | 9 | 49
32 | CC(=O)Nc1nc2cnc(Nc3cc(NC(=O)c4cccc(CC(C)(C)C#N)c4)ccc3C)nc2s1 | 25 | 0 | 0 | 52 | 0 | 0 | 4 | 0 | 24 | 1
33 | O=C1NCCc2[nH]c(-c3ccncc3)cc21 | 22 | 25 | 11 | 44 | 27 | 36 | 44 | 34 | 13 | 22
34 | C[C@@H]1CNc2c(sc3ccc4nc(-c5ccc(O)cc5)ccc4c23)C(=O)N1 | 80 | 8 | 6 | 32 | 8 | 24 | 20 | 16 | 20 | 0
35 | C[C@@H](Oc1cc(-n2cnc3cc(-c4ccncc4)ccc32)sc1C(N)=O)c1ccccc1Cl [GSK479719] | 25 | 21 | 11 | 19 | 5 | 0 | 0 | 43 | 11 | 99.4
36 | Cc1ccn2nc(-c3ccc(F)cc3)c(-c3ccncc3)c2c1.Cl [GW457859] | 0 | 85 | 1 | 10 | 0 | 5 | 22 | 0 | 0 | 2
37 | NC(=O)Nc1sc(-c2ccc(F)cc2)cc1C(N)=O [GW789449] | 76 | 4 | 3 | 16 | 10 | 31 | 1 | 16 | 21 | 25
38 | O=C(Nc1cccc(Oc2ccc3nccn3n2)c1)Nc1cccc(C(F)(F)F)c1 | 0 | 0 | 0 | 0 | 8 | 8 | 0 | 16 | 17 | 0
39 | C[C@@H](Oc1cc(-n2cnc3cc(-c4cnn(C)c4)ccc32)sc1C(N)=O)c1ccccc1Cl [GSK580432] | 37 | 7 | 0 | 13 | 5 | 0 | 0 | 74 | 65 | 99.7
40 | Cn1ccc2ncnc(Oc3ccc(NC(=O)Nc4ccnc(C(F)(F)F)c4)c(Cl)c3)c21 | 0 | 2 | 0 | 0 | 10 | 0 | 9 | 8 | 4 | 10
41 | FC(F)(F)c1cc(Br)cc(Nc2nccc(-c3cnn4ncccc34)n2)c1 [GW810578] | 13 | 0 | 4 | 0 | 0 | 17 | 2 | 0 | 14 | 13
42 | CC(=O)c1c(-c2ccncc2)[nH]c(-c2ccncc2)c1C [GW493036] | 0 | 4 | 6 | 10 | 11 | 9 | 0 | 0 | 0 | 0
43 | CNC(=O)c1ccccc1Nc1nc(Nc2cccc(CS(C)(=O)=O)c2)ncc1C.O=CO [GSK1520489] | 99.6 | 49 | 85 | 90 | 14 | 42 | 71 | 95 | 99.6 | 99.9
44 | COc1cccc(OC)c1C(=O)Nc1cccc(-c2nn3ccccc3c2-c2ccnc(Nc3cccc(F)c3)n2)c1 [GSK361065] | 0 | 12 | 0 | 0 | 26 | 65 | 18 | 0 | 25 | 41
